# From PubChem BioAssay (NCATS)
# Where “and” joins values, the source holds several entries; their conditions need not be identical. Equal entries are not always repeated. Inconclusive results are not listed. A call without a number means that no potency is given here. Where a structure was tested more than once in an assay, its records may differ in their call. Calls of active or inactive are those of the source. Calls come from the whole dose curve; as a rule, active = well fitted curve in the direction sought with a large enough effect; inconclusive = small, poorly fitted or top-dose-only effect, or another doubt; inactive = no such curve, though single readings can be large; an effect the other way counts as inactive or inconclusive.
# Columns and labels:
# [1] = target: Glutathione peroxidase 1 (Homo sapiens) (UniProt P07203); assay: Primary qHTS Assay for Inhibitors of Recombinant Selenoprotein Glutathione Peroxidase 1 (GPX1) (AID 1845191); note: nearly all actives have a fitted effect of over 65% in size; note: potency is the fitted concentration of half-maximal effect
# In short: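 GPX1 10 nM, GR 100 nM, GSH 1 mM, NADPH 0.5 mM, CHP 0.5 mM (final). 30-min cpd preincubation, RT. Ex340/Em450 read t=0, t=15 min.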
# [2] = target: Phospholipid hydroperoxide glutathione peroxidase GPX4 (Homo sapiens) (UniProt P36969); assay: Primary qHTS Assay for Inhibitors of Recombinant Selenoprotein Glutathione Peroxidase 4 (GPX4) (AID 1845192); note: nearly all actives have a fitted effect of over 65% in size; for activity change, negative = inhibition: series mostly up to about 50 µM
# In short: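 qHTS, GR-coupled: GPX4 200 nM + cpd 30 min RT → GSH 1 mM, NADPH 0.5 mM, GR 100 nM → CHP 0.5 mM start; fluor 340/450 at t0 and t15 min; no-enzyme wells as control.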
# [3] = target: Luciferin 4-monooxygenase (Photinus pyralis) (UniProt P08659); assay: Primary firefly luciferase (FLuc) qHTS assay for identification of artifact compounds. (AID 1845220); details: outcome: dose series up to 54.1 µM unless noted; note: nearly all actives have a fitted effect of over 60% in size; for activity change, negative = inhibition: series mostly up to about 54 µM
# In short: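 In this counter-screen for luciferase artifacts, test compounds met substrate (10 uM each luciferin and ATP) before 10 nM enzyme started the reaction. Light output was measured 5 min later.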
# [4] = Primary fluorescence-based thiol-reactive (MSTI) qHTS assay for identification of artifact compounds. (AID 1845221); note: nearly all actives have a fitted effect of over 65% in size; note: potency is the fitted concentration of half-maximal effect;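 for activity change, negative = thiol reactive: series mostly up to about 54 µM; thiol-reactive compounds lower the probe fluorescence signal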
# In short: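 In PBS pH 7.4 with 2% DMSO, each compound met 4 uM MSTI for one hour at ambient temperature, shielded from light, before fluorescence detection.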
# [5] = system: Nanoluciferase (engineered Oplophorus gracilirostris luciferase); assay: Primary Nanoluciferase (NLuc) qHTS assay for identification of artifact compounds. (AID 1845222);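 note: NLuc secreted into diluted conditioned medium of S16 cells; series mostly up to about 54 µM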
# In short: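 Using secreted nanoluciferase in S16 culture medium (0.22 um filtered, 1:55 dilution), compounds were preincubated 15 min at RT. Signal was generated with Nano-Glo reagent (1:100) over 5 min.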
# [6] = Primary redox qHTS assay for identification of artifact compounds. (AID 1845223)
# In short: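 Redox-cycling detection via DTT (250 uM final) oxidation coupled to Amplex Red (25 uM)/HRP (250 mU/mL) in HBSS. 15 min preincubation plus 30 min after DTT, room temperature. Ex/Em 525/598 nm; 4-parameter Hill fit against DMSO and 10 uM DA3003.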
# Chain of Glutathione peroxidase 1 (Homo sapiens) (P07203 whole entry, looked up): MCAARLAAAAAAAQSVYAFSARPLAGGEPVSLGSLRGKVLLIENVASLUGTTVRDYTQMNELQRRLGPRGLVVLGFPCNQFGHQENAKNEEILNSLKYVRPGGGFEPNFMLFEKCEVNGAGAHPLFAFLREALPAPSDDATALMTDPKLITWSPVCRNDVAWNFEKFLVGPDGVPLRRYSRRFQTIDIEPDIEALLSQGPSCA
# Chain of Phospholipid hydroperoxide glutathione peroxidase GPX4 (Homo sapiens) (P36969 whole entry, looked up): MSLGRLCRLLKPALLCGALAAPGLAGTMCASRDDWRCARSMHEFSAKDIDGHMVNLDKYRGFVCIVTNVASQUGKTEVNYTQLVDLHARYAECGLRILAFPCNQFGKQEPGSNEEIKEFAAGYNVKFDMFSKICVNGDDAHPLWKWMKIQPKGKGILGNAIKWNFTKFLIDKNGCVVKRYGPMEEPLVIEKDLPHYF
smiles,measurement,setting,value
OC[C@H]1O[C@@H](O[C@@H]2[C@@H](CO)O[C@](O)(CO)[C@H]2O)[C@H](O)[C@@H](O)[C@H]1O,Potency,[1],inactive
same,Potency,[2],inactive
C[C@H]1O[C@@H](n2cc(F)c(=O)[nH]c2=O)[C@H](O)[C@@H]1O,Potency,[1],inactive
same,Potency,[2],inactive
NC(=O)c1ncn([C@@H]2O[C@H](CO)[C@@H](O)[C@H]2O)c1N,Potency,[1],inactive
same,Potency,[2],inactive
NC(=O)NC(=O)Cc1ccccc1,Potency,[1],inactive
same,Potency,[2],inactive
OCC(CO)N[C@H]1C[C@](O)(CO)[C@@H](O)[C@H](O)[C@H]1O,Potency,[1],inactive
same,Potency,[2],inactive
OCC(O)CN1CCN(c2ccccc2)CC1 (stereo unspecified),Potency,[1],inactive
same,Potency,[2],inactive
same,outcome,[3],inactive
same,Potency,[4],inactive
same,outcome,[5],inactive
same,outcome,[6],inactive
CC(C)(C)C(=O)C(Oc1ccc(Cl)cc1)n1ccnc1 (stereo unspecified),Potency,[1],inactive
same,Potency,[2],inactive
same,outcome,[3],inactive
same,Potency,[4],inactive
same,outcome,[5],inactive
same,outcome,[6],inactive
CC(=O)NC(Cc1ccccc1)C(=O)O (stereo unspecified),Potency,[1],inactive
same,Potency,[2],inactive
same,outcome,[3],inactive [at 86.2 µM]
same,Potency,[4],11.2 µM (active)
same,outcome,[5],inactive
same,outcome,[6],inactive
CCOc1ccc2ccccc2c1C(=O)N[C@@H]1C(=O)N2[C@@H]1SC(C)(C)[C@@H]2C(=O)O,Potency,[1],inactive
same,Potency,[2],inactive
same,outcome,[3],inactive
same,Potency,[4],inactive
same,outcome,[5],inactive
CN(C)CCN(Cc1ccccc1)c1ccccn1,Potency,[2],inactive
Nc1ncnc2c1ncn2[C@@H]1O[C@H](CO)[C@@H](O)[C@H]1O,Potency,[1],inactive
same,Potency,[2],inactive
CN1CCC[C@@H]1Cc1c[nH]c2ccc(CCS(=O)(=O)c3ccccc3)cc12,Potency,[1],inactive
same,Potency,[2],inactive
same,outcome,[3],inactive
same,Potency,[4],inactive
same,outcome,[5],inactive
same,outcome,[6],inactive
CCOC(CN1CCN(CC(C)C(=O)c2ccccc2)CC1)c1ccccc1 (stereo unspecified),Potency,[1],inactive
same,Potency,[2],inactive
same,outcome,[3],inactive
same,outcome,[5],inactive
CC[C@@]1(c2ccccc2)NC(=O)N(C)C1=O,Potency,[1],inactive
same,Potency,[2],inactive
CCN(CC)CCNC(=O)c1cc(Cl)c(N)cc1OC,Potency,[1],inactive
same,Potency,[2],inactive
same,outcome,[3],inactive
same,Potency,[4],inactive
same,outcome,[5],inactive
same,outcome,[6],inactive
Cn1c(=O)c2c(ncn2CC2OCCO2)n(C)c1=O,Potency,[1],inactive
same,Potency,[2],inactive
same,outcome,[3],inactive
same,Potency,[4],inactive
same,outcome,[5],inactive
same,outcome,[6],inactive
CS(=O)(=O)c1ccc([C@@H](O)[C@@H](CF)NC(=O)C(Cl)Cl)cc1,Potency,[1],inactive
same,Potency,[2],inactive
same,outcome,[3],inactive
same,Potency,[4],inactive
same,outcome,[5],inactive
same,outcome,[6],inactive
COc1cc(C)c(Cc2cnc(N)nc2N)cc1OC,Potency,[2],inactive
CN1CCOC(c2ccccc2)c2ccccc2C1 (stereo unspecified),Potency,[1],inactive
same,Potency,[2],inactive
same,outcome,[3],inactive
same,Potency,[4],inactive
same,outcome,[5],inactive
same,outcome,[6],inactive
c1ccc(CN(CC2=NCCN2)c2ccccc2)cc1,Potency,[1],inactive
same,Potency,[2],inactive
same,outcome,[3],inactive
same,Potency,[4],inactive
same,outcome,[5],inactive
same,outcome,[6],inactive
COc1ccc2c(c1)C(=O)N(CCc1ccc(S(=O)(=O)NC(=O)NC3CCCCC3)cc1)C(=O)C2(C)C,Potency,[1],inactive
same,Potency,[2],inactive
same,outcome,[3],inactive
same,Potency,[4],inactive
same,outcome,[5],inactive
same,outcome,[6],inactive
CCCCCCCCCCCCCCCCCCOCC(O)CO (stereo unspecified),Potency,[1],inactive
same,Potency,[2],inactive
CCCCN1CCCC[C@H]1C(=O)Nc1c(C)cccc1C,Potency,[1],inactive
same,Potency,[2],inactive
same,outcome,[3],inactive
same,Potency,[4],inactive
same,outcome,[5],inactive
same,outcome,[6],inactive
C[C@@H]1CN(c2c(F)c(F)c3c(=O)c(C(=O)O)cn(C4CC4)c3c2F)C[C@H](C)N1,Potency,[1],inactive
same,Potency,[2],inactive
same,"activity change, negative = inhibition",[3],2.25% [at 11.6 µM] (inactive)
same,"activity change, negative = thiol reactive",[4],-0.316% [at 11.5 µM] (inactive)
same,"activity, negative = inhibition",[5],4.03% [at 11.6 µM] (inactive)
same,redox activity (% of DA3003),[6],-2.75% [at 11.5 µM] (inactive)
CCN(CC)C(=O)Nc1ccc(OCC(O)CNC(C)(C)C)c(C(C)=O)c1 (stereo unspecified),Potency,[1],inactive
same,Potency,[2],inactive
same,outcome,[3],inactive
same,Potency,[4],inactive
same,outcome,[5],inactive
same,outcome,[6],inactive
COc1ccc2[nH]c(S(=O)Cc3ncc(C)c(OC)c3C)nc2n1 (stereo unspecified),Potency,[1],9.04 µM (active) and inactive and 11.4 µM (active)
same,Potency,[2],inactive
same,outcome,[3],inactive
same,Potency,[4],inactive
same,outcome,[5],inactive
same,outcome,[6],inactive
